Experimental findings from PubChem BioAssay are described below.

SMILES strings stand for the structures. A number with no mark means an inactive call. For some assays here: Results with a measured potency or affinity are listed apart. Active and inactive are the calls of the source. Unless noted, no rule for the calls is given here.

Assay [1] is described as follows: antimalarial activity against Dd2 strain (AID 2302;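 active = growth inhibition above 50% at the single 2 µM test dose, taken to imply half-maximal potency below 2 µM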;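 also: 0% = DMSO untreated growth and 100% = chloroquine plus artemisinin killed control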). Conditions: P. falciparum Dd2 in RBCs, LDH growth readout, 72 h; at 2 µM; stronger effect = higher value.
A short description of assay [2]: human hepatoma cell viability loss – ATP luminescence, cytotoxicity control for P. falciparum antimalarial project, primary screen (AID 2303;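 active = inhibition above 50%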;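 also: 0% = DMSO wells and 100% = digitonin-killed cells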). The conditions noted are these: HepG2 viability, 24-48 h, at 10 µM, stronger effect = higher value.
The target in assay [3] is L-lactate dehydrogenase (Plasmodium falciparum (isolate CDC / Honduras)) (UniProt Q27743). The experiment in a line: PfLDH activity inhibition – cell lysate, 3D7 strain, counter-screen for P. falciparum growth inhibition project (AID 2304).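 Also: 0% = vehicle and 100% = reference inhibitor.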 Conditions: P. falciparum 3D7 crude extract, LDH APAD/NBT absorbance; at 2 µM; stronger effect = higher value. On the technique in general: A counterscreen serves to expose hits that act by an unwanted route or on another target.

The nature of assay [4]: inhibition of 3D7 malaria parasite growth – strain 3D7 (AID 2306).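 Also: 0% = DMSO wells and 100% = chloroquine plus artemisinin control wells.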 The conditions noted are these: P. falciparum 3D7 erythrocytic growth, LDH absorbance, 72 h; at 2 µM; stronger effect = higher value.
For assay [5], the target named is Calcium-dependent protein kinase 1 (Plasmodium falciparum (isolate 3D7)) (UniProt P62344). Description: PfCDPK1 kinase inhibitors, biochemical, TCAMS library (AID 1159585; cut-off not given, nearly all actives have IC50 up to about 0.98 µM;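 also: inhibitors leave more ATP so luminescence rises with inhibition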). Conditions: recombinant PfCDPK1, Kinase-Glo ATP depletion luminescence. A general note: In Kinase-Glo more light means more ATP remaining.
Assay [6] addresses Plasmodium falciparum protein kinase 6 (PK6, PF3D7_1337100) (UniProt Q8IDW1). The experiment in a line: PfPK6 kinase inhibitors, biochemical, TCAMS library (AID 1159586). The conditions noted are these: recombinant PfPK6, Kinase-Glo ATP depletion luminescence.
Assay [7] has as its target Protein kinase 7 (PK7), Plasmodium falciparum 3D7 (PF3D7_0213400) (UniProt Q7YTF7). Description: inhibition of Plasmodium PK7 catalytic activity – biochemical, TCAMS antimalarial set, Kinase-Glo luminescence (AID 1159587). Conditions: recombinant PfPK7, Kinase-Glo ATP depletion luminescence.
Assay [8] has as its target Calcium-dependent protein kinase 4 (Plasmodium falciparum (isolate 3D7)) (UniProt Q8IBS5). The experiment in a line: PfCDPK4 kinase inhibitors, biochemical, TCAMS library (AID 1159588; cut-off not given, nearly all actives have IC50 up to about 0.91 µM). The conditions noted are these: recombinant PfCDPK4, Kinase-Glo ATP depletion luminescence.

Chain of L-lactate dehydrogenase (Plasmodium falciparum (isolate CDC / Honduras)) (Q27743 whole entry, looked up): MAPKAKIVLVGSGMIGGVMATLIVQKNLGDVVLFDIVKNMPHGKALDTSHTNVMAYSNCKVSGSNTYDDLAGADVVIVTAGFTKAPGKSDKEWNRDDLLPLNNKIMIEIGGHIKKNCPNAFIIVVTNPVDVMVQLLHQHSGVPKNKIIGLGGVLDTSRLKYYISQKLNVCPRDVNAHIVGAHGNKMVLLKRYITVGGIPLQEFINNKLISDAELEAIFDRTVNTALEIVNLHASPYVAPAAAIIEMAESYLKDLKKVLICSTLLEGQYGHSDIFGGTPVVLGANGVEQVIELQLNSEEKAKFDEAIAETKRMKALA
Chain of Calcium-dependent protein kinase 4 (Plasmodium falciparum (isolate 3D7)) (Q8IBS5 whole entry, looked up): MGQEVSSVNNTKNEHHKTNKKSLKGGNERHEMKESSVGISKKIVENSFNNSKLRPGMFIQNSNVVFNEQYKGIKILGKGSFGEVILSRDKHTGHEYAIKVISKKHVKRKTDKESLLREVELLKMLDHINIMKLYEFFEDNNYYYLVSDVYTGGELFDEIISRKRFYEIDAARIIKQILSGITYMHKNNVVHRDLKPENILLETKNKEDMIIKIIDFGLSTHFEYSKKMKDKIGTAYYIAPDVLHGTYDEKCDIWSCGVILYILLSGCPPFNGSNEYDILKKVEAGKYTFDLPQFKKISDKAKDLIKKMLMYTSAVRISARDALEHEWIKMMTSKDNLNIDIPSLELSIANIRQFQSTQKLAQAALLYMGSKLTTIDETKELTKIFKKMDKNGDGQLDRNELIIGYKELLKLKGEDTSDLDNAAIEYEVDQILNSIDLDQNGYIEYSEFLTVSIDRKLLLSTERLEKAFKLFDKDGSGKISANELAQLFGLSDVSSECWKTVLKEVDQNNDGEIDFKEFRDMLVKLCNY
Chain of Calcium-dependent protein kinase 1 (Plasmodium falciparum (isolate 3D7)) (P62344 whole entry, looked up): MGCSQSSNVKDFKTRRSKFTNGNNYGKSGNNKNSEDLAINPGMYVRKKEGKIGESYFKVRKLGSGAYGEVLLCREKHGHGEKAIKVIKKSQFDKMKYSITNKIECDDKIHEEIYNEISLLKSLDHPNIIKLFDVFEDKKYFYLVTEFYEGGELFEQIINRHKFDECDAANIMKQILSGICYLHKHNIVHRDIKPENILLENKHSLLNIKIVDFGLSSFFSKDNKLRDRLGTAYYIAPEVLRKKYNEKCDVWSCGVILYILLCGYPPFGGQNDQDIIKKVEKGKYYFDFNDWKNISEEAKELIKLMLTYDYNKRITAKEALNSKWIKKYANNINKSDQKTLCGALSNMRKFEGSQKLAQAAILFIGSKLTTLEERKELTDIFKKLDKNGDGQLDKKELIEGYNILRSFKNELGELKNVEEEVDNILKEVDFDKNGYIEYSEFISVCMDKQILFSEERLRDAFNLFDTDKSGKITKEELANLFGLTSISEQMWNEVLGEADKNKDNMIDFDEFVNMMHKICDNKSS
Chain of Protein kinase 7 (PK7), Plasmodium falciparum 3D7 (PF3D7_0213400) (Q7YTF7 1-343): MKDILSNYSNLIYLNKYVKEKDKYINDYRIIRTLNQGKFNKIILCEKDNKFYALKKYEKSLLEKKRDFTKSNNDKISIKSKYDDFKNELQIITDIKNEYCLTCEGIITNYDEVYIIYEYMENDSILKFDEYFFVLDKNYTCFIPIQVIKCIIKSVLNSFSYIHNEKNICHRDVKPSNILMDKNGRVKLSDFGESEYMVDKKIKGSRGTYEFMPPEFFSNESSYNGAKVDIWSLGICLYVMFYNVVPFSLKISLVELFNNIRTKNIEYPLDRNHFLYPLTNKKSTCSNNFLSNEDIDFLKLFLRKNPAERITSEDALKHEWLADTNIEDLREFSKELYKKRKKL
Chain of Plasmodium falciparum protein kinase 6 (PK6, PF3D7_1337100) (Q8IDW1 1-305): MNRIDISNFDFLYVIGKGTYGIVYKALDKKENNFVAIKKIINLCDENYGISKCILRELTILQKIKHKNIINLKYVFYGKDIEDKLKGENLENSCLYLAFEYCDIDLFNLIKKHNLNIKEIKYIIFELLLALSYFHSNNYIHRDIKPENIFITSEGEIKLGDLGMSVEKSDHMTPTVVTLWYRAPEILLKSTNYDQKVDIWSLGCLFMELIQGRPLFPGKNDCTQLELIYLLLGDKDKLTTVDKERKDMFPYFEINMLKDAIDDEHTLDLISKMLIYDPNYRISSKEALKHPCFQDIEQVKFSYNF

As a reminder, the inhibition is the relative decrease from the control value, in per cent. `Cc1cc2nc(-c3ccc(/C=C/C(=O)NC4CCN(Cc5ccccc5)CC4)cc3)[nH]c2cc1C`: the growth inhibition in assay [1] is 89% (active); in assay [4], 98% (active). The inhibition is 18% in assay [2] and -2% in assay [3]. Further, the outcome in assay [5], in assay [6], in assay [7] and in assay [8] was inactive.
For the compound `Cc1cc(N2CCN(C3CCCCC3)CC2)nc2cccc(O)c12`, the growth inhibition in assay [1] is 37%; in assay [4], 101% (active). In addition, the inhibition in assay [2] is 12%; in assay [3] it was -3%. Moreover, the outcome in assay [5], in assay [6], in assay [7] and in assay [8] was inactive.
As to `COc1cc2nc(NCCn3cccn3)nc(NCCc3ccccc3)c2cc1OC`, the results for the growth inhibition in assay [1] and in assay [4] were 100% (active) and 102% (active), respectively. For the same compound, the inhibition in assay [2] is 12%; in assay [3] it was -3%. The result in assay [5], in assay [6], in assay [7] and in assay [8] was inactive.
On to `CCOc1ccccc1NC(=O)C(Sc1nc(C)cc(C)c1C#N)c1ccccc1` (configuration not stated), for which the growth inhibition in assay [1] is 98% (active); in assay [4], 99% (active). The inhibition was -1% in assay [2] and -3% in assay [3]. Further, the result in assay [5], in assay [6], in assay [7] and in assay [8] was inactive.
Consider `CN(C)CCOc1ccc(/C(=C(/CCCn2ccnc2)c2ccccc2)c2ccc(O)cc2)cc1`, for which the growth inhibition in assay [1] was 99% (active); in assay [4], 101% (active). The results for the inhibition in assay [2] and in assay [3] were 13% and 3%, respectively. Moreover, the result in assay [5], in assay [6], in assay [7] and in assay [8] was inactive.
Consider `Oc1ccc2ncnc(Nc3ccc(OCc4cccc(F)c4)c(Cl)c3)c2c1`, for which the growth inhibition in assay [1] is 30%; in assay [4], 100% (active). In addition, the values for the inhibition in assay [2] and in assay [3] were 24% and 2%, respectively. Also, the result in assay [5], in assay [6], in assay [7] and in assay [8] was inactive.
For the compound `COc1ccc(/C=C/C(=O)N2CCc3cc4nccc(N5CCN6CCC[C@H]6C5)c4cc32)cc1`, the growth inhibition was 98% (active) in assay [1] and 100% (active) in assay [4]. The values for the inhibition in assay [2] and in assay [3] were -3% and -9%, respectively. Further, the result in assay [5], in assay [6], in assay [7] and in assay [8] was inactive.
For the compound `c1ccc(-c2ccc(-c3csc(Nc4ccncc4)n3)cc2)cc1`, the growth inhibition is 97% (active) in assay [1] and 101% (active) in assay [4]. For the same compound, the inhibition in assay [2] was 30%; in assay [3], 3%. Besides, the outcome in assay [5], in assay [6], in assay [7] and in assay [8] was inactive.
Consider `Cc1noc(C)c1-c1cccc(CNCc2cccc(-c3cccc(-c4nc5c(C)cccc5[nH]4)c3)c2)c1`, for which the growth inhibition was 66% (active) in assay [1] and 102% (active) in assay [4]. The inhibition in assay [2] is 15%; in assay [3] it was 4%. The outcome in assay [5], in assay [6], in assay [7] and in assay [8] was inactive.
For the compound `NC(=O)c1cccc(C(=O)Nc2cccc(-c3cccc(-c4nc5ccc(C(F)(F)F)cc5[nH]4)c3)c2)c1`, the growth inhibition is 85% (active) in assay [1] and 100% (active) in assay [4]. The inhibition is 71% (active) in assay [2] and -5% in assay [3]. The result in assay [5], in assay [6], in assay [7] and in assay [8] was inactive.
As to `CN1N=C2c3ccccc3CCC2C1c1ccc(C#N)cc1` (configuration not stated), the growth inhibition in assay [1] was 85% (active); in assay [4] it was 95% (active). Also, the inhibition in assay [2] was -9%; in assay [3], 2%. For the same compound, the outcome in assay [5], in assay [6], in assay [7] and in assay [8] was inactive.
Take `CC(C)CNc1c2c(nc3cnn(-c4c5c(nc6cn[nH]c46)CCCC5)c13)CCCC2`: the growth inhibition in assay [1] was -2%; in assay [4] it was 100% (active). For the same compound, the inhibition was 7% in assay [2] and -5% in assay [3]. Besides, the result in assay [5], in assay [6], in assay [7] and in assay [8] was inactive.
As for `COc1cccc(NC(=O)Cn2c(C)c(C#N)c3ccccc32)c1`, the growth inhibition in assay [1] was 100% (active); in assay [4] it was 101% (active). The figures for the inhibition in assay [2] and in assay [3] were 16% and 4%, respectively. The outcome in assay [5], in assay [6], in assay [7] and in assay [8] was inactive.
For the compound `CN(C)S(=O)(=O)c1ccc(N2C(=O)[C@@H]3[C@H](C2=O)[C@@]2(c4ccccc4)C(=O)[C@]3(c3ccccc3)C(c3ccccc3)=C2c2ccccc2)cc1`, the growth inhibition in assay [1] was 63% (active); in assay [4], 92% (active). The inhibition is -10% in assay [2] and 3% in assay [3]. For the same compound, the outcome in assay [5], in assay [6], in assay [7] and in assay [8] was inactive.
`CC(=O)Nc1ccc(S(=O)(=O)N2CCN(c3nc(NC4CCCC4)c4ccccc4n3)CC2)cc1`: the growth inhibition in assay [1] was 2%; in assay [4], 88% (active). For the same compound, the results for the inhibition in assay [2] and in assay [3] were 7% and 1%, respectively. Further, the result in assay [5], in assay [6], in assay [7] and in assay [8] was inactive.
For `O=C(Cc1ccc(-c2ccccc2)cc1)N[C@H]1CCN(Cc2ccc(OCCCN3CCCCC3)cc2)C1`, the growth inhibition in assay [1] is 27%; in assay [4], 99% (active). Moreover, the inhibition is 36% in assay [2] and 0% in assay [3]. The result in assay [5], in assay [6], in assay [7] and in assay [8] was inactive.
Turning to `O=[N+]([O-])c1ccc2nccnc2c1`, the figures for the growth inhibition in assay [1] and in assay [4] were 0% and 97% (active), respectively. Moreover, the results for the inhibition in assay [2] and in assay [3] were -2% and -1%, respectively. The result in assay [5], in assay [6], in assay [7] and in assay [8] was inactive.
Turning to `COc1ccc(-c2cccc(NC(=O)c3ccc(C#N)cc3)c2)cc1CNC(C)C`, the values for the growth inhibition in assay [1] and in assay [4] were 14% and 100% (active), respectively. Also, the values for the inhibition in assay [2] and in assay [3] were 25% and -1%, respectively. The outcome in assay [5], in assay [6], in assay [7] and in assay [8] was inactive.
With `O=C(Nc1cccc(-c2cccc(F)c2)c1)C1CCN(Cc2ccc(O)cc2)CC1`, the growth inhibition was 2% in assay [1] and 87% (active) in assay [4]. In addition, the inhibition is 13% in assay [2] and 3% in assay [3]. For the same compound, the result in assay [5], in assay [6], in assay [7] and in assay [8] was inactive.
